# The full ranking holds about 68,000 sequences; the median of “fluorescence intensity (a.u.)” is about 9,100, and the highest 2% start at about 16,000. This excerpt belongs to a sample that is enriched for the highest values.
# Biological target: OsWRKY34 (Oryza sativa, UniProt Q0JBA9 1-250)
# Experiment: protein-binding microarray (RPBM); PBS, 2% BSA, 51.3 ng/ul salmon testes DNA, 50 uM zinc acetate, 200 nM TF, 25 C, 1 h; high values mean tight binding
# Conditions: protein: recombinant; tags: N-terminal polyhistidine and DsRed monomer fusion (pET32a); label: CyDye5-dUTP incorporated in the synthesized complementary strand; 3' TTTTT single-stranded linker to array surface; dsDNA, one strand shown
# Summary of the method: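 Ni–NTA purification followed expression in E. coli BL21-CodonPlus of transcription factors fused N-terminally to a polyhistidine tag and DsRed. At 200 nM in PBS with 2% BSA, salmon testes DNA and 50 µM zinc acetate, the protein was incubated for 1 h at 25 °C with a custom Agilent array that had been primer-extended with Cy5-dUTP and blocked with 2% BSA. After washing, the array was read on an Axon 4000B scanner. The binding signal is per-feature fluorescence intensity in arbitrary units.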
# Chain of OsWRKY34 (Q0JBA9 entry or part of it): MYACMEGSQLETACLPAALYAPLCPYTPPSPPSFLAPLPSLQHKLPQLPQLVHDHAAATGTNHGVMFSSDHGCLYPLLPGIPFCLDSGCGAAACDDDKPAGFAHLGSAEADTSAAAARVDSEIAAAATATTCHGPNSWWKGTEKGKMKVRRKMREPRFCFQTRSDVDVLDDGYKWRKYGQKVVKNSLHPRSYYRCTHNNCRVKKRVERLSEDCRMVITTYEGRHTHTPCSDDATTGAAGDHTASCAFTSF
row,Sequence,binding signal
1,AGTACATGGGCTTTCCATAATTGGTTTATACGTGGTTATTCGGAGTCACCTAGTGCAG,8260 fluorescence intensity (a.u.)
2,TTTCACTTGCTTGTTTTTCATGTCCACACTTCCCAACTCACGGAGTCACCTAGTGCAG,16600 fluorescence intensity (a.u.)
3,AGAGGGATGGGTGTGGGCAGCGGTGGGCGGTAAGGCACCACGGAGTCACCTAGTGCAG,9360 fluorescence intensity (a.u.)
4,CATTAGACCCTGAGGTTTTTGACTAGGCAGCCCACTTGTCCGGAGTCACCTAGTGCAG,9040 fluorescence intensity (a.u.)
5,TCGGTTTGTTTTTTTCCGGTTTATCTTCTTTCGGTTTTTTCGGAGTCACCTAGTGCAG,18500 fluorescence intensity (a.u.)
6,TGTGGGACGATGGGGAGGTGTGGGGACGCACGCGGGGCGACGGAGTCACCTAGTGCAG,10200 fluorescence intensity (a.u.)
7,ATGGTTGGTTTCGTGCTCTGTTTTTTTTTGGGAGAATTCGCGGAGTCACCTAGTGCAG,12800 fluorescence intensity (a.u.)
8,TGTCTAGCTGCTCCGACCAGTCAACCGTTGAACGTTGACTCGGAGTCACCTAGTGCAG,14700 fluorescence intensity (a.u.)
9,TGTCAGTCACTGTCCCCTTCGTGGTCGTCTTCGCCACTTCCGGAGTCACCTAGTGCAG,9210 fluorescence intensity (a.u.)
10,TGAAAGGGGTTGATGTGTGGTGAAGGGTAGGTAATTTGTACGGAGTCACCTAGTGCAG,10700 fluorescence intensity (a.u.)
11,GTCGGGCGGGAGCGGTGCAGGGTGGAGGAGGTGGGCGGGGCGGAGTCACCTAGTGCAG,22900 fluorescence intensity (a.u.)
12,GTGTATGTATATATGAGTATGTGTGTTTATATTGTATTTTCGGAGTCACCTAGTGCAG,8460 fluorescence intensity (a.u.)
13,TATTTTCGTCCGGTTTTTTCCACTCACCAGTCACCACCCCCGGAGTCACCTAGTGCAG,8490 fluorescence intensity (a.u.)
14,ACGTGTCACCTTCTTATTCGCTGGGTTTTTTCTGGTGGGTCGGAGTCACCTAGTGCAG,8770 fluorescence intensity (a.u.)
15,CGGGAGGGCGAGAGGGTTTTCGGAGCGGGAGGGGAAGATGCGGAGTCACCTAGTGCAG,15200 fluorescence intensity (a.u.)
16,TTTGACATCATTGACTTTTTAGCACATATTTGACCGTTCGCGGAGTCACCTAGTGCAG,14400 fluorescence intensity (a.u.)
17,TGCGGGATGGCTGGTTGGTGTGCGTGTGCTTCGGTGCGTTCGGAGTCACCTAGTGCAG,10400 fluorescence intensity (a.u.)
18,GAAAAATCTTTCCAGTGGTAGTGTGTTGCTCTCGGCCTCGCGGAGTCACCTAGTGCAG,8320 fluorescence intensity (a.u.)
19,GGTGAGGTGGTGGTGGTGGTGGTCGGGAAGTGGCGGCGCCCGGAGTCACCTAGTGCAG,16100 fluorescence intensity (a.u.)
20,CGGGCGGCGGGTGCGGACTGCGGAGGAGGCTGGCGGGGCACGGAGTCACCTAGTGCAG,8630 fluorescence intensity (a.u.)
21,GCACACCCTCGCTCTGACGACCCTGTCACGTTGAGCTACGCGGAGTCACCTAGTGCAG,8240 fluorescence intensity (a.u.)
22,CTCCGACGACCCCACCGTGCCCACCCCGACCGCCGTCTCGCGGAGTCACCTAGTGCAG,9650 fluorescence intensity (a.u.)
23,TATATATATATATATATATATATATATGTGTGTGTGTGTTCGGAGTCACCTAGTGCAG,14600 fluorescence intensity (a.u.)

row,Sequence,binding signal
1,ATAAAATAGTTGACTGGCTATCTTCTACTCCACTTGGTATCGGAGTCACCTAGTGCAG,8860 fluorescence intensity (a.u.)
2,ACTGAGTACTGTTCGGTTGGGTCTGGCATCGGATGTTTCCCGGAGTCACCTAGTGCAG,8340 fluorescence intensity (a.u.)
3,CACCACCCCGGCCGCTTCCGCCACTTCACTCCACTCCACACGGAGTCACCTAGTGCAG,13200 fluorescence intensity (a.u.)
4,AGTCTGGCTTGCACATCTGCTGTTTACAACACATCAAATTCGGAGTCACCTAGTGCAG,9810 fluorescence intensity (a.u.)
5,ATTGGTGGTAATCGGAGGTGGAGGTGGGCGTGATGATCTCCGGAGTCACCTAGTGCAG,11100 fluorescence intensity (a.u.)
6,ACACTGCCACTCTCTCCCTAGGCCTATAAATACCACCAGTCGGAGTCACCTAGTGCAG,8340 fluorescence intensity (a.u.)
7,GTCTACATGAACCATTCCAAATGACTTTTATAGGATTTCACGGAGTCACCTAGTGCAG,8340 fluorescence intensity (a.u.)
8,AATTCATTTGTCTTGGTACGCTGTTGGGGCGTAATAGGGGCGGAGTCACCTAGTGCAG,13200 fluorescence intensity (a.u.)
9,CCCTTTTTTATACCGTGGCATATCTCTCTGCATTTAATCTCGGAGTCACCTAGTGCAG,13700 fluorescence intensity (a.u.)
10,GCCGCTCACAGCCGTCTTCGCTTGCCCGCCGCCATCGCCACGGAGTCACCTAGTGCAG,17500 fluorescence intensity (a.u.)
11,CTTTGCTCACTCTTTCTTTTCTCTTCAGGTCTCCATTCTTCGGAGTCACCTAGTGCAG,12200 fluorescence intensity (a.u.)
12,GGTTGAAGTTTTTGGCAGGGGTTAGTTTCGAAATAAGTTTCGGAGTCACCTAGTGCAG,17900 fluorescence intensity (a.u.)
13,CAAACAGAGCACACCTTTTTCCAGGACATTTGTCAATATTCGGAGTCACCTAGTGCAG,9180 fluorescence intensity (a.u.)
14,GGTTTGTTCGTGTCTTTTGTGGTGATTGCATTTGATTGGGCGGAGTCACCTAGTGCAG,9920 fluorescence intensity (a.u.)
15,GTGCTAAAAAGTCAACGGTGTCAAATATTTAGAAATGAAGCGGAGTCACCTAGTGCAG,21200 fluorescence intensity (a.u.)
16,CCAATTTCTCTCTCCACATCTCTCTGTGTTTCTTTTATTTCGGAGTCACCTAGTGCAG,9680 fluorescence intensity (a.u.)
17,CTCGAGCGGCGGTGGGGATGGGGATGGGGCGGCGGCGACGCGGAGTCACCTAGTGCAG,17000 fluorescence intensity (a.u.)
18,CAGTGCGTATTTGCAATATATATATATAGGAAAGTTTCTTCGGAGTCACCTAGTGCAG,9390 fluorescence intensity (a.u.)
19,TCTTTCCTGTTTCCGCTTGGTTTTCCGGTGTTTATTTTGTCGGAGTCACCTAGTGCAG,14200 fluorescence intensity (a.u.)
20,TGTCTTGGTCTTGTGGCGTTTATTGTTGCCGTCTGAGCGACGGAGTCACCTAGTGCAG,11000 fluorescence intensity (a.u.)
21,TGTTTTGGACTTTTTGGTCAACGGCCCATCAAAGCAAGCCCGGAGTCACCTAGTGCAG,13000 fluorescence intensity (a.u.)
22,AGTTAAAACCGCTACTCCACTCCTCCCATTGCATAATTTTCGGAGTCACCTAGTGCAG,9400 fluorescence intensity (a.u.)
